Laboratory results taken from PubChem BioAssay (Tox21).
Where “and” joins values, the source holds several entries; their conditions need not be identical. Equal entries are not always repeated. Records with an inconclusive call do not appear. Calls of active or inactive are those of the source. Calls follow the shape of the dose curve; as a rule, active = well fitted curve in the direction sought with a large enough effect in the repeat runs; inconclusive = weak or mixed curves; inactive = no such curve, though single readings can be large; an effect the other way counts as inactive or inconclusive.

What was measured:
[1] = A CellTox Green Cytotoxicity Assay to monitor cytotoxicity in HEK293 cells - 32 hour (AID 1224881); also: nearly all actives have a fitted effect of over 40% in size; also: potency is read from the fitted curve at half-maximal effect
Summary of the method: (§1)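 Fluorescence from a DNA-binding dye excluded by viable cells was measured repeatedly in the same HEK293 wells (600 cells/well) during continuous compound exposure at 37 C. Each assay gives one read point: 0, 8, 16, 24, 32 or 40 h.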

[2] = A CellTox Green Cytotoxicity Assay to monitor cytotoxicity in HepG2 cells - 0 hour (AID 1224882); also: nearly all actives have a fitted effect of over 35% in size; also: potency is read from the fitted curve at half-maximal effect
Summary of the method: (§2)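 Real-time cytotoxicity: fluorescence of a cell-impermeant cyanine dye binding DNA of dead HepG2 cells, measured repeatedly (0–40 h) during compound exposure at 37 C. Cells seeded 600/well with reagent, dosed after 5 h.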

[3] = A CellTox Green Cytotoxicity Assay to monitor cytotoxicity in HepG2 cells - 32 hour (AID 1224883); also: nearly all actives have a fitted effect of over 50% in size; also: potency is read from the fitted curve at half-maximal effect
Summary of the method: as §2

[4] = A CellTox Green Cytotoxicity Assay to monitor cytotoxicity in HEK293 cells - 8 hour (AID 1224884); also: nearly all actives have a fitted effect of over 35% in size; also: potency is read from the fitted curve at half-maximal effect
Summary of the method: as §1

[5] = qHTS RealTime-Glo MT Cell Viability Assay in HepG2 cells - 16 hour (AID 1224885); also: nearly all actives have a fitted effect of over 50% in size; also: potency is read from the fitted curve at half-maximal effect
Summary of the method: (§3)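 Cells + NanoLuc/prosubstrate dispensed (600 cells/well) → 5 h at 37 C/5% CO2 → compounds in DMSO transferred → 40 h incubation at 37 C, luminescence read at 0, 8, 16, 24, 32, 40 h.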

[6] = qHTS RealTime-Glo MT Cell Viability Assay in HEK293 cells - 24 hour (AID 1224886); also: nearly all actives have a fitted effect of over 50% in size; also: potency is read from the fitted curve at half-maximal effect
Summary of the method: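 Tox21 10K qHTS, HEK293, 600 cells/well, RealTime-Glo reagent co-dispensed with cells; 5 h preincubation, compound by pintool, 37 C, luminescence at 0–40 h.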

[7] = qHTS RealTime-Glo MT Cell Viability Assay in HEK293 cells - 8 hour (AID 1224887); also: nearly all actives have a fitted effect of over 50% in size; also: potency is read from the fitted curve at half-maximal effect
Summary of the method: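 Luminescence, which tracks viable cell number through reduction of the prosubstrate to a NanoLuc substrate, was read over continuous 37 C culture. Cells (600/well) were premixed with reagent and rested 5 h before 23 nL of compound in DMSO was pinned.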

[8] = A CellTox Green Cytotoxicity Assay to monitor cytotoxicity in HEK293 cells - 16 hour (AID 1224888); also: nearly all actives have a fitted effect of over 35% in size; also: potency is read from the fitted curve at half-maximal effect
Summary of the method: as §1

[9] = qHTS RealTime-Glo MT Cell Viability Assay in HepG2 cells - 0 hour (AID 1224889); also: nearly all actives have a fitted effect of over 50% in size
Summary of the method: as §3

[10] = A CellTox Green Cytotoxicity Assay to monitor cytotoxicity in HepG2 cells - 8 hour (AID 1224890); also: nearly all actives have a fitted effect of over 45% in size; also: potency is read from the fitted curve at half-maximal effect
Summary of the method: as §2

Measured: Potency

Cc1ccc(N)c(C)c1
inactive: [1] | [2] | [3] | [4] | [5] | [6] | [7] | [8] | [9] | [10]

CC(Oc1cc(Cl)c(Cl)cc1Cl)C(=O)O (stereo not given)
inactive: [1] | [2] | [3] | [4] | [5] | [6] | [7] | [8] | [9] | [10]

CCOC(=O)c1cncn1C(C)c1ccccc1 (stereo not given)
inactive: [1] | [2] | [3] | [4] | [5] | [6] | [7] | [8] | [9] | [10]

O=C(O)C(F)(F)C(F)(F)C(F)(F)C(F)(F)C(F)(F)F
inactive: [1] | [2] | [3] | [4] | [5] | [6] | [7] | [8] | [9] | [10]

CNC(=O)Oc1cccc(N=CN(C)C)c1
inactive: [1] | [2] | [3] | [4] | [5] | [6] | [7] | [8] | [9] | [10]

Nc1cc(Cl)cc(C(=O)O)c1Cl
inactive: [1] | [2] | [3] | [4] | [5] | [6] | [7] | [8] | [9] | [10]

CCCC(C)(COC(N)=O)COC(=O)NC(C)C (stereo not given)
inactive: [1] | [2] | [3] | [4] | [5] | [6] | [7] | [8] | [9] | [10]

N#CC(C#N)=C(C#N)C#N
inactive: [1] | [2] | [3] | [4] | [5] | [6] | [7] | [8] | [9] | [10]

C[C@H](N)[C@H](O)c1ccc(O)c(O)c1
inactive: [5] | [6] | [7] | [9]
active: [1] 19 µM | [2] 26.8 µM | [3] 21.3 µM | [4] 19 µM | [8] 21.3 µM | [10] 26.8 µM

NC(=O)CF
inactive: [1] | [2] | [3] | [4] | [5] | [6] | [7] | [8] | [9] | [10]

CCCCCl
inactive: [1] | [2] | [3] | [4] | [5] | [6] | [7] | [8] | [9] | [10]

CCCCCCCCn1sccc1=O
inactive: [2] | [9]
active: [1] 55.1 µM and 25.7 µM | [3] 43.7 µM and 22.9 µM | [4] 36.3 µM | [5] 43.7 µM and 16.2 µM | [6] 12.3 µM and 12.9 µM | [7] 39 µM and 40.8 µM | [8] 51.3 µM | [10] 25.7 µM

CN(C1CCCCC1)C1CCCCC1
inactive: [1] | [2] | [3] | [4] | [5] | [6] | [7] | [8] | [9] | [10]

CON(C)C(=O)Nc1ccc(Cl)cc1
inactive: [1] | [2] | [3] | [4] | [5] | [6] | [7] | [8] | [9] | [10]

C[C@H]1[C@@H]2Cc3ccc(O)cc3[C@@]1(C)CCN2C
inactive: [1] | [2] | [3] | [4] | [5] | [6] | [7] | [8] | [9] | [10]

C=C(Cl)Cl
inactive: [1] | [2] | [3] | [4] | [5] | [6] | [7] | [8] | [9] | [10]

CCOC(=O)NC(O)C(Cl)(Cl)Cl (stereo not given)
inactive: [1] | [2] | [3] | [4] | [5] | [6] | [7] | [8] | [9] | [10]

COC1=CC(=O)O[C@@H](/C=C/c2ccc3c(c2)OCO3)C1
inactive: [1] | [2] | [3] | [4] | [5] | [6] | [7] | [8] | [9] | [10]

FC(Cl)(Cl)C(F)(Cl)Cl
inactive: [1] | [2] | [3] | [4] | [5] | [6] | [7] | [8] | [9] | [10]

C[N+]1(CCC(C(N)=O)(c2ccccc2)c2ccccc2)CCCCC1
inactive: [1] | [2] | [3] | [4] | [5] | [6] | [7] | [8] | [9] | [10]

CC(C)(C)NCC(O)c1cc(Cl)c(N)c(C(F)(F)F)c1 (stereo not given)
inactive: [1] | [2] | [3] | [4] | [5] | [6] | [7] | [8] | [9] | [10]

Cc1ccc2c(C)cccc2c1
inactive: [1] | [2] | [3] | [4] | [5] | [6] | [7] | [8] | [9] | [10]

CC(C)(c1ccccc1)c1cc(-n2nc3ccccc3n2)c(O)c(C(C)(C)c2ccccc2)c1
inactive: [1] | [2] | [3] | [4] | [5] | [6] | [7] | [8] | [9] | [10]

Clc1ccc(Cl)c(Cl)c1
inactive: [1] | [2] | [3] | [4] | [5] | [6] | [7] | [8] | [9] | [10]

FC(F)OC(F)(F)C(F)Cl (stereo not given)
inactive: [1] | [2] | [3] | [4] | [5] | [6] | [7] | [8] | [9] | [10]

C[N+]1(CCF)[C@@H]2CC[C@H]1CC(OC(=O)C(O)(c1ccccc1)c1ccccc1)C2 (stereo not given in full)
inactive: [1] | [2] | [3] | [4] | [5] | [6] | [7] | [8] | [9] | [10]

CC1(C)CC(=O)CC(C)(C)N1[O]
inactive: [1] | [2] | [3] | [4] | [5] | [6] | [7] | [8] | [9] | [10]

CCCCCCCCCCCC[N+](C)(C)CCOc1ccccc1
inactive: [2] | [9]
active: [1] 17.4 µM and 23.9 µM | [3] 13.8 µM and 8.49 µM | [4] 24.6 µM | [5] 43.7 µM and 21.3 µM | [6] 11 µM and 10.7 µM | [7] 43.7 µM and 23.9 µM | [8] 21.9 µM and 23.9 µM | [10] 55 µM and 26.8 µM

O=C(O)c1cc(I)cc(I)c1I
inactive: [1] | [2] | [3] | [4] | [5] | [6] | [7] | [8] | [9] | [10]

C[C@]12CC[C@H]3[C@@H](CCC4=CC(=O)CC[C@@H]43)[C@@H]1CC[C@@H]2OC(=O)CCc1ccccc1
inactive: [1] | [2] | [3] | [4] | [5] | [6] | [7] | [8] | [9] | [10]

CC(=O)NNc1ccccc1
inactive: [1] | [2] | [3] | [4] | [5] | [6] | [7] | [8] | [9] | [10]

CCCCCCCCP(=O)(O)O
inactive: [1] | [2] | [3] | [4] | [5] | [6] | [7] | [8] | [9] | [10]

CC(Cl)C(=O)O (stereo not given)
inactive: [1] | [2] | [3] | [4] | [5] | [6] | [7] | [8] | [9] | [10]

CCCCC(CC)CO[N+](=O)[O-] (stereo not given)
inactive: [1] | [2] | [3] | [4] | [5] | [6] | [7] | [8] | [9] | [10]

CC(CC(C(N)=O)(c1ccccc1)c1ccccc1)N(C)C (stereo not given)
inactive: [1] | [2] | [3] | [4] | [5] | [6] | [7] | [8] | [9] | [10]

O=S(=O)(Cl)Cl
inactive: [1] | [2] | [3] | [4] | [5] | [6] | [7] | [8] | [9] | [10]

SCc1ccccc1
inactive: [1] | [2] | [3] | [4] | [5] | [6] | [7] | [8] | [9] | [10]

COc1ccc(C(O)(c2cncnc2)C2CC2)cc1 (stereo not given)
inactive: [1] | [2] | [3] | [4] | [5] | [6] | [7] | [8] | [9] | [10]

CCOP(=O)(O)C(N)=O
inactive: [1] | [2] | [3] | [4] | [5] | [6] | [7] | [8] | [9] | [10]

C1CCNCC1
inactive: [1] | [2] | [3] | [4] | [5] | [6] | [7] | [8] | [9] | [10]

Cc1ncc(C[n+]2csc(CCO)c2C)c(N)n1
inactive: [1] | [2] | [3] | [4] | [5] | [6] | [7] | [8] | [9] | [10]

O=C1CC[C@@]2(O)[C@H]3Cc4ccc(O)c5c4[C@@]2(CCN3CC2CC2)[C@H]1O5
inactive: [1] | [2] | [3] | [4] | [5] | [6] | [7] | [8] | [9] | [10]

c1ccc2c(c1)sc1ccccc12
inactive: [1] | [2] | [3] | [4] | [5] | [6] | [7] | [8] | [9] | [10]

CCSCc1ccccc1OC(=O)NC
inactive: [1] | [2] | [3] | [4] | [5] | [6] | [7] | [8] | [9] | [10]

O=C(O)CCCOc1ccc(Cl)cc1Cl
inactive: [1] | [2] | [3] | [4] | [5] | [6] | [7] | [8] | [9] | [10]

O=C(N/N=C/c1ccc([N+](=O)[O-])o1)c1cc([N+](=O)[O-])cc([N+](=O)[O-])c1O
inactive: [1] | [2] | [3] | [4] | [5] | [6] | [7] | [8] | [9] | [10]

NC(=S)c1c(Cl)cccc1Cl
inactive: [1] | [2] | [3] | [4] | [5] | [6] | [7] | [8] | [9] | [10]

C[N+](C)(C)CCOC(=O)C(O)(c1ccccc1)c1ccccc1
inactive: [1] | [2] | [3] | [4] | [5] | [6] | [7] | [8] | [9] | [10]
